This is a sample that favours compounds with a hit; in the whole collection about 1.8% have one here.
EWS-Fli inh = EWS/Fli transcriptional activity inhibition | 0.67% of 350,000 active | A673 NR0B1-luciferase reporter, viability-normalised | AID 651661 | inhibition, % at 12.6 µM;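 active = mean inhibition of at least 50% after viability correction, with every replicate also passing that limit; inconclusive = mean reaches 50% but only one of two replicates passes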;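 note: firefly luciferase signal divided by Alamar Blue viability fluorescence both relative to DMSO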
GSIS activator = GLuc luminescence reporter in INS-1E cells, primary screen for activators of glucose-dependent secretion of insulin | AID 743287 | activation, % at 16.6 µM | INS-1E GLuc reporter insulin secretion, 2-3 h | 0.61% of 370,000 active;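 active = lowest replicate activation of at least 40%, so every replicate reaches that level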
RAD52 anneal inh = blocks human RAD52 DNA annealing; P43351; recombinant RAD52 DNA annealing, FRET fluorescence; inhibition, % at 18.7 µM; 0.46% of 360,000 active; AID 651710;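 active = every replicate showing at least 50% inhibition; inconclusive = mean inhibition at least 50% but not in every replicate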
Target sequence (P43351 whole entry, looked up): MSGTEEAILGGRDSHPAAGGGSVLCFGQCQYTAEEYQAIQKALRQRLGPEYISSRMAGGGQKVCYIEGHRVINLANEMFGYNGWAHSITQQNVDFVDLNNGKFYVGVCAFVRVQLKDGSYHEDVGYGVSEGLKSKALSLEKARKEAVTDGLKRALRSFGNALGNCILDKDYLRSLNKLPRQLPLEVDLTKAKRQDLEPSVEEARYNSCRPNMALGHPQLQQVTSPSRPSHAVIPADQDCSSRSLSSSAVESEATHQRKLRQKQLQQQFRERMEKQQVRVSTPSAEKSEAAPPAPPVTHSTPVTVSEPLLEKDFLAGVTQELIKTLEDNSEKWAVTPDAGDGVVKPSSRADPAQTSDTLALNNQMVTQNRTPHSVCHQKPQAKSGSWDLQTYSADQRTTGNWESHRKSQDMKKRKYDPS
RAD54 inh = RAD54 (human) branch migration inhibition; 0.14% of 360,000 active; RAD54 Holliday junction branch migration, FAM/BHQ fluorescence; Q92698; inhibition, % at 10.4 µM;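 active = mean normalized replicate activity at least 40 and at least half of replicates scoring 40 or more; inconclusive = only one of the two criteria met; inactive = mean below 40 and under half of replicates reaching 40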;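 note: inhibitors cause a drop in the FAM fluorescence signal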
CFTR F508del cor = CFTR F508del correction in bronchial cells | CFBE cells, YFP halide quenching; stimulated with forskolin plus potentiator P3; % fluorescence drop versus neutral controls | 0.36% of 350,000 active | activity (quench increase), % at 7.58 µM;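 active = mean added fluorescence quench of at least 8% versus neutral control, with both replicates also reaching 8%; inconclusive = only one of the mean or replicate conditions met; inactive = mean below 8% and not both replicates reaching 8%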;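 note: cells transiently co-express mutant CFTR-F508del with the halide-sensitive YFP; corrector assay measuring rescue of mutant channel to the surface after 24 h compound exposure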
LGR2 antag = inhibitors of bursicon-induced Drosophila LGR2 receptor cAMP signaling | HEK293 LGR2, CRE-luciferase, bursicon-stimulated, 4 h | inhibition, % at 9.99 µM | 0.35% of 380,000 active | AID 720647;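 active = drop in luminescence signal, shown as inhibition above about 50% in the replicate tests, limit read from the data, passing the limit was not always enough; inconclusive = probably only some replicates passing the limit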;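 note: agonist challenge used bursicon conditioned medium at about half maximal strength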
A number is an active result; . = inactive; ? = inconclusive; / = no result shown.

SMILES	EWS-Fli inh	GSIS activator	RAD52 anneal inh	RAD54 inh	CFTR F508del cor	LGR2 antag
CCOc1ccc(-n2ccnc(SCC(=O)Nc3ccc(CC)cc3)c2=O)cc1	.	.	.	.	.	.
CC1CCCN(S(=O)(=O)c2ccc(C(=O)Nc3sc4c(c3C(N)=O)CCN(C)C4)cc2)C1 (centres undefined)	56.0	.	.	.	.	.
Cc1nc(Nc2nc(CSc3nc4ccccc4[nH]3)cc(=O)[nH]2)nc2ccccc12	/	.	/	.	/	82
OC[C@@H]1CN(C2CCCC2)C[C@H](n2cnc3c(N4CCCC4)ncnc32)O1	.	.	.	.	.	.
Cc1ccc2nc(NS(=O)(=O)c3cn(C)nc3C)sc2c1	/	.	.	.	.	.
CC(=O)Oc1ccc(C(=O)NCCc2ccccc2)cc1	.	.	.	.	.	.
CCOc1cc(/C=N/NC(=O)C(C)Sc2ccccn2)ccc1O (centres undefined)	/	70	/	/	/	.
C#CCOCCOCCOCCNc1nc(N2CCN(C(=O)[C@H](CCCN=C(N)N)n3cc(C(N)[C@@H](C)CC)nn3)CC2)nc(N2CCN(C(=O)[C@H](CCC(=O)O)n3cc([C@@H](N)CC(N)=O)nn3)CC2)n1 (some centres undefined)	.	.	.	.	.	.
Cc1ccc(NC2=C(Cl)C(=O)c3ccccc3C2=O)cc1	?	.	.	.	/	.
c1cncc(-c2nn3c(Cn4cnc5ccccc54)nnc3s2)c1	/	/	/	.	/	/
C[C@H](CO)N1C[C@H](C)[C@H](CN(C)C(=O)Nc2ccccc2F)Oc2cc(-c3ccccc3)ccc2S1(=O)=O	.	.	.	.	.	.
CC(=O)N1[C@@H]2c3ccc(-c4ccccc4)c(=O)n3C[C@H]1[C@H](CO)[C@H]2C(=O)N1CCCCC1	.	.	62.9	.	.	.
CO[C@H]1CN(C)C(=O)c2cc(NS(=O)(=O)CC(F)(F)F)ccc2OC[C@H](C)N(CCC(F)(F)F)C[C@@H]1C	.	.	.	.	.	.
CN(CCc1ccccn1)C(=O)CCNC(=O)Cn1cnc2ccccc2c1=O	/	/	/	.	/	/
COc1cccc(/C=C/C(=O)NCCc2ccc3c(c2)OCCO3)c1	57	/	.	.	/	/
Cc1cccc(C(=O)N[C@H](C(=O)Nc2nc3ccccc3[nH]2)C(C)C)c1	56.0	.	.	/	.	.
Cc1ccc(-c2cnc3c(Cl)c(C)nn3c2)cc1	53	.	.	.	.	57
COc1cc(/C=C(\C#N)c2nc3ccccc3[nH]2)cc(OC)c1O	.	.	.	/	10.2	.
COc1cc(OC)nc(C(NC(=O)C2CCN(Cc3ccc(Oc4ccccc4)cc3)CC2)c2ccccc2C)n1 (centres undefined)	.	.	.	.	.	.
Cc1cccc(-c2cccc3[nH]c4c(c23)CCN2C(=O)[C@H]3[C@H](C)ON(C)[C@H]3C[C@@H]42)c1	.	.	.	/	.	.
CC(=O)Oc1ccc(/C=C(\NC(=O)c2cccc(Br)c2)C(=O)Nc2ccc(C(=O)O)cc2)cc1	.	.	.	.	.	.
CC(=O)NCCc1nc2ccccc2n1CCOc1cccc(C)c1	.	59	.	/	.	.
NC(=O)C1(N2CCCCC2)CCN(C(=S)NCCc2ccccc2)CC1	.	.	.	/	.	.
CCCNC(=O)c1nnsc1S(=O)c1ccc(Cl)cc1 (centres undefined)	.	115.1	.	/	/	102.8
CCCCN(CC)CCCNC(=O)c1cn(CC)c2ccc(S(=O)(=O)N3CCc4ccccc4C3)cc2c1=O	.	.	.	/	.	85
SMILES	EWS-Fli inh	GSIS activator	RAD52 anneal inh	RAD54 inh	CFTR F508del cor	LGR2 antag
O=C(CSc1ncnc2scc(-c3ccccc3)c12)Nc1ccc(C(=O)O)cc1	.	147	.	.	.	.
COc1ccc(-c2ccc3oc(-c4ccc(OC)cc4)c(C#CCCO)c3c2)cc1	.	66.6	.	.	.	.
COc1ccc(CC(=O)NC(c2ccccc2)c2ccc(C)cc2)c(OC)c1 (centres undefined)	.	.	.	.	8.0	.
O=C(CN1CCCC(O)C1)N1c2ccccc2Sc2ccc(C(F)(F)F)cc21 (centres undefined)	/	.	/	.	/	.
NC(=O)C1CCN(C(=O)CCNS(=O)(=O)c2ccccc2F)CC1	.	48	.	.	.	.
Cc1cccc(-n2ncc3c(N4CCOCC4)ncnc32)c1	68	.	.	.	.	90
CCOC(=O)N1CCN(C(=O)Cc2ccsc2)CC1	/	/	/	.	/	/
COCCn1c(C)cc(C(=O)COC(=O)c2cccc(O)c2)c1C	.	.	.	/	.	84.8
COc1ccc(CCNC(=O)Cc2ccc3c(c2)OCO3)cc1OC	/	102	/	.	/	.
COc1ccc(S(=O)(=O)N2CCN(CCOc3ccccc3Cl)CC2)cc1OC	.	.	.	/	17	.
O=C(CN1CCN(S(=O)(=O)c2ccc(Cl)c(Cl)c2)CC1)N1CCCCC1	.	.	.	.	.	.
